Measurements from PubChem BioAssay (NCI).
This is part of a sample that, as a whole, favours compounds with a hit. Of some 79,000 tested, about 15% had one in any assay. No stated cut-off is given here; in the data, active means growth inhibition above about 70%; inactive means the rest.

How the values were obtained:
[1] = NCI Yeast Anticancer Drug Screen. Data for the rad50 strain (AID 155);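 further: 0% = growth of vehicle-only cultures of the same strain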; details: S. cerevisiae rad50 strain growth inhibition; at 50.0 µM; hits give high values
How it was run: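 Relative growth inhibition (compound vs vehicle) was measured in yeast with a defined repair-gene alteration.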

[2] = NCI Yeast Anticancer Drug Screen. Data for the mec2-1 strain (AID 157); details: S. cerevisiae mec2-1 strain, at 50.0 µM, hits give high values
How it was run: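 Growth inhibition is read against vehicle-treated controls after compound exposure of the mec2-1 yeast strain, which is defective in DNA damage repair or cell cycle control.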

[3] = NCI Yeast Anticancer Drug Screen. Data for the sgs1 mgt1 strain (AID 161);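 further: 0% = growth of cultures given vehicle only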; details: S. cerevisiae sgs1 mgt1 strain, at 50.0 µM, hits give high values
How it was run: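 This yeast growth screen uses a strain with defined DNA-repair lesions; compound-treated growth is compared with vehicle-treated growth.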

[4] = NCI Yeast Anticancer Drug Screen. Data for the cln2 rad14 strain (AID 165);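 further: 0% = growth equal to vehicle treated cultures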; details: S. cerevisiae cln2 rad14 strain, at 50.0 µM, hits give high values
How it was run: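 Growth inhibition, relative to vehicle-treated controls, is the read-out. The test organism is a yeast strain with defined genetic alterations, cln2 rad14.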

[5] = NCI Yeast Anticancer Drug Screen. Data for the bub3 strain (AID 167); details: S. cerevisiae bub3 mutant strain, at 50.0 µM, hits give high values
How it was run: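 Screening used yeast with an engineered genetic alteration affecting cell cycle control. Compound-exposed cultures were compared with vehicle cultures, and reduced growth was taken as inhibition.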

[6] = NCI Yeast Anticancer Drug Screen. Data for the mlh1 rad18 strain (AID 175); details: S. cerevisiae mlh1 rad18 strain growth inhibition; at 50.0 µM; hits give high values
How it was run: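 Cells of a genetically altered yeast strain, deficient in DNA damage repair, were treated with compound. Their growth was then compared with that of vehicle-treated cultures to give inhibition.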

Measured: growth inhibition

COC(=O)C(OC)(OC)C(O)c1ccccc1 (stereo unspecified)
inactive: [1] 34.4% | [2] 4.6% | [3] 49% | [4] 4.95% | [5] -9.35% | [6] 6.8%

O=C(N[C@H](CO)[C@H](O)c1ccc([N+](=O)[O-])cc1)C(Cl)Cl
inactive: [1] 25.2% | [2] -4.05% | [3] 28.9% | [4] 9.55% | [5] 35.6% | [6] 10.7%

C1CC2CC1C13OC1C1(CC1)C1OC213 (stereo unspecified)
inactive: [1] -4.5% | [2] 11.6% | [3] -40.5% | [4] -28.4% | [5] -20.2% | [6] -45.5%

Cc1[nH]c(=O)cc(C(=O)O)c1CN
inactive: [1] 7.15% | [2] -8.75% | [3] 3.7% | [4] -59.2% | [5] -7.25% | [6] -3.45%

CC(=O)OC(=O)C(=O)C(F)C(O)C(C)C (stereo unspecified)
inactive: [1] -16.6% | [2] -13.9% | [3] -14.2% | [4] -10.4% | [5] -13.4% | [6] 7.45%

CC(C)CCCC(C)C1CCC2C3CCC(O)C(C)(CCCO)C3CCC12C (stereo unspecified)
inactive: [1] 2% | [2] -3.85% | [3] 11.9% | [4] 32.1% | [5] 15.3% | [6] 13.7%

CC12CCC(=O)C=C1CCC1C2CCC2(C)C(C(=O)Cn3c(=O)[nH]cc(F)c3=O)CCC12 (stereo unspecified)
inactive: [1] 19.9% | [2] 1.85% | [3] 25.9% | [4] 8.85% | [5] 6.55% | [6] 11%

CC(N)CCCO (stereo unspecified)
inactive: [1] -5.15% | [2] -5.5% | [3] 0.75% | [4] 10.3% | [5] -2.05% | [6] -2.05%

c1cncc(CNc2ncn[nH]2)c1
inactive: [1] -2.5% | [2] 8.3% | [3] -24.1% | [4] -50.3% | [5] -24.9% | [6] -29.8%

Cc1nnc2ncccn12
inactive: [1] 31.1% | [2] -10.3% | [3] 8.4% | [4] -0.1% | [5] 0.55% | [6] -42.2%

CC1CC(C)OC(c2ccco2)O1 (stereo unspecified)
inactive: [1] 2.4% | [2] -20.6% | [3] -11.9% | [4] -37.6% | [5] -15.1% | [6] 16.2%

CCOC(=O)CCC(NC(=O)c1ccc(NCc2ccc3nc(-c4ccccc4)c(Cl)nc3c2)cc1)C(=O)OCC (stereo unspecified)
inactive: [1] 29.7% | [2] -3.85% | [3] -5.3% | [4] -5.6% | [5] 1.7% | [6] 4.3%

CCCCNC(=O)OCc1cnc(C)n1Cc1ccccc1
inactive: [1] 2.8% | [2] -0.3% | [3] 6% | [4] 4.95% | [5] 4.1% | [6] 10.2%

COc1ccc(CN2CCCN(Cc3ccc(OC)cc3)C2c2ccc([N+](=O)[O-])cc2)cc1
inactive: [1] -0.3% | [2] 14.8% | [3] 12.8% | [4] -18.7% | [5] 32.9% | [6] -16.6%

O=S(Cc1ccccc1)c1ccccc1Cn1cccc1 (stereo unspecified)
inactive: [1] -32.8% | [2] -39.6% | [3] -19.6% | [4] -18.6% | [5] 14.2% | [6] -9.5%

CC1NC(=O)OC1C(C)(C)C (stereo unspecified)
inactive: [1] 6.95% | [2] -2.8% | [3] -0.75% | [4] -19.1% | [5] -5.4% | [6] -4.55%

CC1=C/C(=N/Nc2ccc([N+](=O)[O-])cc2[N+](=O)[O-])CC(C)(C)C1
inactive: [1] -21.3% | [2] -27.2% | [3] 18.4% | [4] -41% | [5] 3.1% | [6] 3.5%

N#CC1C(=O)NC(=O)C(C#N)C1C1C(=O)NC2CCCCC21 (stereo unspecified)
inactive: [1] 41.2% | [2] 5% | [3] 17.2% | [4] 23.2% | [5] 11.1% | [6] 32.8%

CC(/C=C/c1ccccc1)=N\O
inactive: [1] 9.4% | [2] 7.2% | [3] -1.4% | [4] 28.8% | [5] 3.45% | [6] 1.95%

c1ccc(-c2csnn2)cc1
inactive: [1] -8.6% | [2] -12.2% | [3] -4.05% | [4] -17.8% | [5] -13.4% | [6] -11.8%

OC(c1cccc(OCc2ccccc2)c1)c1ccccn1 (stereo unspecified)
inactive: [1] 4.95% | [2] -6.6% | [3] 2.15% | [4] -20.9% | [5] 2.15% | [6] 2%

CSCCC(NCc1c(O)ccc2c(C)cc(=O)oc12)C(=O)O (stereo unspecified)
inactive: [1] 16.5% | [2] 0.85% | [3] 14% | [4] 25.9% | [5] -1.05% | [6] 26.7%

CS(=O)(=O)OCC1COCC1COS(C)(=O)=O (stereo unspecified)
inactive: [1] 26.8% | [2] -6.3% | [3] 8.75% | [4] -11.8% | [5] -14.1% | [6] 16.6%

CCOC(=O)C1CC(=O)NC(N)=N1 (stereo unspecified)
inactive: [1] -12.6% | [2] -29.4% | [3] -13.6% | [4] -7.95% | [5] -8.2% | [6] -14.2%

O=C1C(Cl)N(c2c(Cl)cccc2Cl)C1c1c[nH]c2ccccc12 (stereo unspecified)
inactive: [1] -35.5% | [2] -43.6% | [3] -34.2% | [4] -22.4% | [5] -20.9% | [6] -41.8%

COc1ccc(NC(=O)CC(O)c2cccc(N)c2)cc1 (stereo unspecified)
inactive: [1] 22.3% | [2] -26.4% | [3] 26.3% | [4] 7.1% | [5] 25.1% | [6] 12.5%

CC(C)CC(NC(=O)C(CS)NC(=O)CN1C(=O)CCC1=O)C(N)=O (stereo unspecified)
inactive: [1] 15.1% | [2] -2.5% | [3] 4.65% | [4] -17.1% | [5] 13.3% | [6] 19.8%

CCCC[n+]1cccc(C(N)=O)c1
inactive: [1] -3.55% | [2] -19.9% | [3] 3.35% | [4] 0.4% | [5] 12.8% | [6] -2.15%

CN1CCc2c1nc(-c1ccc([N+](=O)[O-])cc1)c1c2N(C)CC1
inactive: [1] 13.2% | [2] 0.7% | [3] 2.8% | [4] 6.85% | [5] 10.8% | [6] 9.95%

NC(=O)C[n+]1cccc(C(=O)Nc2ccccc2)c1
inactive: [1] 17.4% | [2] 4.45% | [3] 7.25% | [4] -43.2% | [5] 23.2% | [6] 10.7%

O=C(O)c1cc(=O)c2[nH]c3ccccc3c2s1
inactive: [1] -5.2% | [2] -17.9% | [3] -19.5% | [4] 9.55% | [5] -22.6% | [6] 7.95%

COc1ccc(NC(=O)Cc2cc3ccccc3oc2=O)cc1
inactive: [1] 8.05% | [2] 1.05% | [3] -3.75% | [4] -46.3% | [5] -0.3% | [6] 7.95%

O=P(c1ccccc1)(c1ccccc1)C(O)c1cccs1 (stereo unspecified)
inactive: [1] 12.8% | [2] 2% | [3] 17.6% | [4] 15.5% | [5] 24.9% | [6] 18.8%

Cc1nc(N)[nH]c(=O)c1CCCN(c1ccccc1)S(=O)(=O)c1ccc(N)cc1
inactive: [1] 9.4% | [2] -1.35% | [3] -2.3% | [4] -22.9% | [5] -2.35% | [6] 19.6%

C1CCC(N(CCN(C2CCCCC2)C2CCCCC2)C2CCCCC2)CC1
inactive: [1] -38.5% | [2] -32.8% | [3] -26.7% | [4] 15.3% | [5] 5.6% | [6] -11.9%

Cc1ccc(CN(C)C)c(C(O)c2ccccc2)c1 (stereo unspecified)
inactive: [1] 14.9% | [2] -0.75% | [3] -0.1% | [4] 11.1% | [5] 6.6% | [6] -2.45%

O=c1c2ccccc2nc2sc3nc4ccccc4c(=O)n3n12
inactive: [1] 4% | [2] -10.8% | [3] -8.85% | [4] -56% | [5] -4.2% | [6] -11.8%

COc1cc2c(cc1OC)C(c1ccccc1CCCCl)=NCC2
inactive: [1] 6.4% | [2] -4% | [3] -25.1% | [4] 10.8% | [5] -27.5% | [6] -44.7%

COc1cc(Nc2cnc3cc(N)ccc3n2)cc(OC)c1OC
inactive: [1] -16.8% | [2] -33.8% | [3] -31.2% | [4] -16.2% | [5] -9.65% | [6] -45.5%

C=CCCCCCCCCO
inactive: [1] -12.1% | [2] -3.6% | [3] 8.3% | [4] -13% | [5] -10% | [6] -8.6%

NC(=O)C(=CNC(=S)Nc1ccc(Cl)c(Cl)c1)C(N)=O
inactive: [1] 8.6% | [2] -3.75% | [3] 18.4% | [4] 27.3% | [5] 2.05% | [6] 3.9%
